Screening results: PubChem BioAssay, National Center for Advancing Translational Sciences (NCATS)
SW480 rereplic – induces DNA re-replication in SW480 colon adenocarcinoma cells; SW480 DNA re-replication, Hoechst DNA content imaging, 48 h; Potency, µM (doses to about 46.1 µM), inactives show top-dose re-replication activation, usual class: activators; actives 1.8% (n = 340,000); AID 624297; further: % of control where 0% means no effect; nearly all actives have a fitted effect of over 55% in size
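Hoechst fluorescence of nuclei (405 nm excitation, 500-530 nm emission) measured by plate-scanning imager after 48 hr compound exposure at 37 C; re-replication scored as increased number of nuclei with elevated intensity.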
HT1080-NT tox – kills 2HG-producing HT-1080-NT fibrosarcoma cells. HT-1080-NT fibrosarcoma viability, CellTiter-Glo ATP luminescence, 48 h. Potency, µM (doses to about 46.1 µM), without a hit: at the highest dose activity, negative = less viability, hits mostly cytotoxic. actives 1.6% (n = 360,000);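 further: NT is the 2HG producing partner of a matched IDH1 knockdown line; 0% = DMSO-treated cells and -100% = media-only wells without cells; nearly all actives have a fitted effect of over 55% in size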
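750 cells/well, RPMI + 5% FBS; 2 h settle, compound pin-transfer, 48 h at 37 degrees C. CellTiter-Glo 10 min RT, luminescence. Normalized to DMSO and media-only wells.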
KB-3-1 tox – KB-3-1 parental cell cytotoxicity; KB-3-1 viability, CellTiter-Glo ATP luminescence, 72 h; Potency, µM (highest dose often 46.1 µM), hits mostly cytotoxic; actives 1.4% (n = 400,000); further: on the % scale 0 is the no-effect control and ±100 the full control effect; nearly all actives have a fitted effect of over 60% in size
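Multi-concentration cytotoxicity screen in KB-3-1 cells grown in DMEM lacking phenol red with 10% FBS. After 72 h at 37 °C with compound, ATP-dependent luminescence was recorded.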
MCF10A rereplic – DNA re-replication induction in MCF 10a cells. MCF 10A DNA re-replication, Hoechst nuclear intensity, 48 h. Potency, µM (top dose mostly 46.1 µM), for inactives: top-dose activity, positive = re-replication, most hits filed as activators. actives 2.9% (n = 350,000). AID 624296; further: % of control where 0% means no effect; nearly all actives have a fitted effect of over 50% in size
HT1080 IDH1KD tx – HT-1080 IDH1 knockdown cell toxicity (counter line); HT-1080 IDH1 knockdown viability, ATP luminescence, 48 h; Potency, µM (series often up to 46.1 µM), for the others: at the top dose activity, negative = toxicity, actives largely listed as cytotoxic; actives 2% (n = 360,000); AID 686971;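 further: 0% = DMSO wells and -100% = cell-free medium wells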
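IDH1KD HT-1080 cells, 750/well, RPMI + 5% FBS; compound pinned after 2 h settling; 48 h, 37 °C; CellTiter-Glo luminescence; % activity normalised to DMSO and no-cell wells; curves fitted, classed by r2 and efficacy.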
KB-V1 cytotox – KB-V1 MDR subline cytotoxicity; KB-V1 MDR cells viability, CellTiter-Glo, 72 h; Potency, µM (top dose mostly 46.1 µM), usual class: cytotoxic; actives 3.4% (n = 400,000); further: on the % scale 0 is the no-effect control and ±100 the full control effect; nearly all actives have a fitted effect of over 60% in size
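In this primary screen, KB-V1 cells overexpressing P-gp are incubated with library compounds (lowest to highest concentration) for 72 h at 37 degrees C before a luminescent ATP viability read.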
* = called active by the depositor. A selection: hits, their analogues and other compounds. The true share with any hit is near 7.9%. The call rests on the fitted dose curve; in most records, active means well fitted curve in the direction sought with a large enough effect; inconclusive means small, poorly fitted or top-dose-only effect, or another doubt; inactive means no such curve, though single readings can be large; an effect the other way counts as inactive or inconclusive. Potency means the concentration at half of the fitted maximal effect.

What do the screens show for `C/C(=N\Nc1c(Cl)c(Cl)nc(C(=O)O)c1Cl)c1ccc(O)cc1`?
SW480 rereplic: 18%; HT1080-NT tox: 0%; KB-3-1 tox: inactive; MCF10A rereplic: 3%; HT1080 IDH1KD tx: 20%; KB-V1 cytotox: inconclusive

Results for COc1ccc(-c2noc(CSc3nnc(CCc4ccccc4)n3-c3ccccc3)n2)cc1OC ?
SW480 rereplic: 24%; HT1080-NT tox: inconclusive; KB-3-1 tox: inactive; MCF10A rereplic: inconclusive; HT1080 IDH1KD tx: inconclusive; KB-V1 cytotox: 23µM*

How did O=C(ONc1ccc(N=NC(=O)c2ccccc2O)cc1)c1ccccc1 do in these assays?
SW480 rereplic: 7%; HT1080-NT tox: 2.3µM*; KB-3-1 tox: inactive; MCF10A rereplic: 12%; HT1080 IDH1KD tx: 1.8µM*; KB-V1 cytotox: inactive

How did CCCCC(=O)N(C)c1c(CC)nc2c(OCCC3CCCCC3)cccn12 do in these assays?
HT1080-NT tox: inconclusive; KB-3-1 tox: inactive; HT1080 IDH1KD tx: inconclusive; KB-V1 cytotox: inconclusive

Results for O=c1cc(O)c2c(=O)n(C3CCCCC3)c3ccccc3c2o1 ?
SW480 rereplic: 0%; HT1080-NT tox: 5%; KB-3-1 tox: inconclusive; MCF10A rereplic: inconclusive; HT1080 IDH1KD tx: inconclusive; KB-V1 cytotox: 4.1µM*

Results for O=C(c1cc(-c2ccccc2)nn1-c1ccccc1)N1CCN(S(=O)(=O)c2ccc(F)cc2)CC1 ?
SW480 rereplic: -6%; HT1080-NT tox: 0%; KB-3-1 tox: inactive; MCF10A rereplic: inconclusive; HT1080 IDH1KD tx: -1%; KB-V1 cytotox: inconclusive

How did O=C(O)c1ccc(NC(=O)c2ccc(COc3ccccc3)o2)cc1 do in these assays?
SW480 rereplic: 7%; HT1080-NT tox: inconclusive; KB-3-1 tox: inactive; MCF10A rereplic: 16%; HT1080 IDH1KD tx: inconclusive; KB-V1 cytotox: inconclusive

Results for Cn1nnnc1SCC(=O)Nc1ccc(Cl)cn1 ?
SW480 rereplic: 1%; HT1080-NT tox: 19%; KB-3-1 tox: inactive; MCF10A rereplic: -4%; HT1080 IDH1KD tx: 10%; KB-V1 cytotox: inactive

How did Cc1cccc(NC(=O)c2cc([N+](=O)[O-])ccc2N2CCOCC2)c1C do in these assays?
HT1080-NT tox: -7%; KB-3-1 tox: inactive; HT1080 IDH1KD tx: 0%; KB-V1 cytotox: inactive

What do the screens show for `FC(F)(F)c1nnc(-c2ccccc2)nc1Sc1ccccc1`?
SW480 rereplic: inconclusive; HT1080-NT tox: inconclusive; KB-3-1 tox: inactive; MCF10A rereplic: 5.2µM*; HT1080 IDH1KD tx: inconclusive; KB-V1 cytotox: inactive

Results for Cc1ccccc1-c1nc(NCC2CC2)nc2ccsc12 ?
HT1080-NT tox: -1%; KB-3-1 tox: inactive; HT1080 IDH1KD tx: -12%; KB-V1 cytotox: inactive

What do the screens show for `OC(COC(c1ccc(F)cc1)c1ccc(F)cc1)CN1CCc2ccccc2C1` (stereo unspecified)?
SW480 rereplic: inconclusive; HT1080-NT tox: -2%; KB-3-1 tox: inactive; MCF10A rereplic: inconclusive; HT1080 IDH1KD tx: -13%; KB-V1 cytotox: 16µM*

What do the screens show for `Cc1ccc(-c2cc(C(=O)O)c3sc(N4CCCCC4)nc3n2)cc1`?
SW480 rereplic: -6%; HT1080-NT tox: 13%; KB-3-1 tox: inactive; MCF10A rereplic: 0%; HT1080 IDH1KD tx: 0%; KB-V1 cytotox: inconclusive

Results for COc1ccc(Nc2nnc(SCC(=O)/C=C3/N(C)c4ccccc4C3(C)C)s2)cc1 ?
SW480 rereplic: 0%; HT1080-NT tox: -15%; KB-3-1 tox: inconclusive; MCF10A rereplic: inconclusive; HT1080 IDH1KD tx: inconclusive; KB-V1 cytotox: 2.6µM*

Results for O=C(O)C1CCN(C(=O)CSc2nc3cc(Cl)ccc3c(=O)n2Cc2ccccc2)CC1 ?
SW480 rereplic: -7%; HT1080-NT tox: -2%; KB-3-1 tox: inactive; MCF10A rereplic: 11%; HT1080 IDH1KD tx: -20%; KB-V1 cytotox: inactive
